Measured values as given in PubChem BioAssay (Tox21).
Records with an inconclusive call do not appear. A call without a number means that no potency is given here. The source made the active and inactive calls. The call rests on the fitted dose curve; in most records, active means well fitted cell-killing curve with a large enough effect in the repeat runs; inconclusive means weak or mixed curves, or effect the other way; inactive means flat fitted curve, though single readings scatter.

Experiment: cAMP Responsive Elements (CRE) small molecule antagonists, cell-based qHTS assay: qHTS cell viability counter screen (AID 2060913); further: nearly all actives have a fitted effect of over 40% in size
Details: CRE-bla HEK293T viability, CellTiter-Glo luminescence, 5 h; series mostly up to 92.4 µM
Outline: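 CRE-bla HEK293T cells were seeded in assay medium with 10% dialyzed FBS, incubated 18 hrs at 37 C, then exposed to compounds plus 0.25 uM final NKH477 for 3 hrs. Viability was read by CellTiter-Glo luminescence after 30 min, in the same wells.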

Structure (SMILES) | Potency
COc1cnc(OC)n2nc(NS(=O)(=O)c3c(OCC(F)F)cccc3C(F)(F)F)nc12 | inactive
C=CC(=O)OCC(CC)CCCC (stereo not drawn) | inactive
Cc1ccc(-c2nc3ccc(C)cn3c2CC(=O)N(C)C)cc1 | inactive
CN1C(=O)[C@@H](NC(=O)c2cc3ccccc3[nH]2)N=C(c2ccccc2)c2ccccc21 | inactive
O=P(Cl)(Cl)Cl | inactive
Nc1ncc([N+](=O)[O-])s1 | inactive
COc1cc(CCN)cc(OC)c1OC | inactive
c1ccc(Nc2ccc(Nc3ccccc3)cc2)cc1 | inactive
ClCc1cccc(Cl)c1 | inactive
ClCc1ccc(Cl)cc1Cl | inactive
Cc1cc2c3c(c1)C(c1ccccc1)=N[C@@H](NC(=O)c1ccncc1)C(=O)N3CC2 | inactive
CC(=O)[O-].CC(=O)[O-].O.O.O.[Pb+2] | inactive
ClCCCCl | inactive
OCCOc1ccccc1 | inactive
O=c1[nH]c(=O)[nH]c(=O)[nH]1 | inactive
CCN[C@@H](C)Cc1ccccc1 | inactive
Nc1nc(N)nc(Cl)n1 | inactive
c1ccc2c(c1)CCCC2 | inactive
CN1CCc2cc(Cl)c(O)cc2[C@H]2c3ccccc3CC[C@@H]21 | inactive
NCC1(CC(=O)O)CCCCC1 | inactive

Structure (SMILES) | Potency
CCSC(=O)Cl | inactive
CCOP(=S)(OCC)OP(=S)(OCC)OCC | inactive
CNC(=O)O/N=C/C(C)(C)S(C)(=O)=O | inactive
Oc1ccc([C@H]2CNCc3c2ccc(O)c3O)cc1O | inactive
CCOC(=O)CCl | inactive
CCOCN(C(=O)CCl)c1c(C)cccc1CC | inactive
O=C(O)C(Br)Br | inactive
CN(C)C(=O)Cl | inactive
C#CCN(C)[C@H](C)Cc1ccccc1 | inactive
Cc1ccc(OP(=O)(Oc2ccccc2)Oc2ccccc2)cc1 | inactive
CCCCCCCCCCCCOS(=O)(=O)O | inactive
O=[N+]([O-])C(Br)(CO)CO | inactive
CC(Oc1cccc(Cl)c1)C(=O)O (stereo not drawn) | inactive
CCC(OC(C)=O)C(CC(C)NC)(c1ccccc1)c1ccccc1 (stereo not drawn) | inactive
CCC/C=N/O | inactive
CN(C)C(=O)Nc1cccc(C(F)(F)F)c1 | inactive
C1CC2OC2CC1C1CO1 (stereo not drawn) | inactive
CC(Cl)C(=O)O (stereo not drawn) | inactive
CC(C)(C)C(=O)C(Cl)Cl | inactive

Experiment: cAMP Responsive Elements (CRE) small molecule agonists, cell-based qHTS assay: qHTS cell viability counter screen (AID 2060914);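 further: viability read after 3 h of compound exposure; nearly all actives have a fitted effect of over 50% in size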
Details: CRE-bla HEK293T viability, CellTiter-Glo luminescence, 5 h; series mostly up to 92.4 µM
Outline: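 Cells are seeded and incubated 18 h, treated with compounds in DMSO for 3 h, read for the bla reporter, then given CellTiter-Glo; luminescence is measured after 30 min at room temperature.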

Structure (SMILES) | Potency
COc1cnc(OC)n2nc(NS(=O)(=O)c3c(OCC(F)F)cccc3C(F)(F)F)nc12 | inactive
C=CC(=O)OCC(CC)CCCC (stereo not drawn) | inactive
Cc1ccc(-c2nc3ccc(C)cn3c2CC(=O)N(C)C)cc1 | inactive
CN1C(=O)[C@@H](NC(=O)c2cc3ccccc3[nH]2)N=C(c2ccccc2)c2ccccc21 | inactive
O=P(Cl)(Cl)Cl | inactive
Nc1ncc([N+](=O)[O-])s1 | inactive
COc1cc(CCN)cc(OC)c1OC | inactive
c1ccc(Nc2ccc(Nc3ccccc3)cc2)cc1 | inactive
ClCc1cccc(Cl)c1 | inactive
ClCc1ccc(Cl)cc1Cl | inactive
Cc1cc2c3c(c1)C(c1ccccc1)=N[C@@H](NC(=O)c1ccncc1)C(=O)N3CC2 | inactive
CC(=O)[O-].CC(=O)[O-].O.O.O.[Pb+2] | inactive
ClCCCCl | inactive
OCCOc1ccccc1 | inactive
O=c1[nH]c(=O)[nH]c(=O)[nH]1 | inactive
CCN[C@@H](C)Cc1ccccc1 | inactive
Nc1nc(N)nc(Cl)n1 | inactive
c1ccc2c(c1)CCCC2 | inactive
CN1CCc2cc(Cl)c(O)cc2[C@H]2c3ccccc3CC[C@@H]21 | inactive
NCC1(CC(=O)O)CCCCC1 | inactive

Structure (SMILES) | Potency
CCSC(=O)Cl | inactive
CCOP(=S)(OCC)OP(=S)(OCC)OCC | inactive
CNC(=O)O/N=C/C(C)(C)S(C)(=O)=O | inactive
Oc1ccc([C@H]2CNCc3c2ccc(O)c3O)cc1O | inactive
CCOC(=O)CCl | inactive
CCOCN(C(=O)CCl)c1c(C)cccc1CC | inactive
O=C(O)C(Br)Br | inactive
CN(C)C(=O)Cl | inactive
C#CCN(C)[C@H](C)Cc1ccccc1 | inactive
Cc1ccc(OP(=O)(Oc2ccccc2)Oc2ccccc2)cc1 | inactive
CCCCCCCCCCCCOS(=O)(=O)O | inactive
O=[N+]([O-])C(Br)(CO)CO | inactive
CC(Oc1cccc(Cl)c1)C(=O)O (stereo not drawn) | inactive
CCC(OC(C)=O)C(CC(C)NC)(c1ccccc1)c1ccccc1 (stereo not drawn) | inactive
CCC/C=N/O | inactive
CN(C)C(=O)Nc1cccc(C(F)(F)F)c1 | inactive
C1CC2OC2CC1C1CO1 (stereo not drawn) | inactive
CC(Cl)C(=O)O (stereo not drawn) | inactive
CC(C)(C)C(=O)C(Cl)Cl | inactive
